# Several values for one entry are separate records, joined by “and”; a condition that tells them apart may be missing. Identical values can stand only once. Inconclusive results are not listed. Activity calls are given as the source filed them. The call rests on the fitted dose curve.
# Test: qHTS assay for small molecules that induce genotoxicity in human embryonic kidney cells expressing luciferase-tagged ATAD5 - cell viability (AID 651634); further: nearly all actives have a fitted effect of over 25% in size
# Conditions: HEK293T ATAD5-luc cells viability, CellTiter-Fluor, 15.5 h; series mostly up to 83.3 µM; activity, negative = cytotoxicity: at the top concentration
# Description: National Center for Advancing Translational Sciences [NCATS]
# NIH Chemical Genomics Center [NCGC]
# U.S. Environmental Protection Agency [EPA]
# National Institutes of Environmental Health Sciences [NIEHS]
# National Toxicology Program [NTP]
# U.S. Food and Drug Administration [FDA]
# Enhanced Level of Genome Instability Gene 1 (ELG1; human ATAD5) protein levels increase in response to various types of DNA damage. Using a luciferase reporter-gene tagged with ElG1, a cell-based assay [developed by Kyungjae Myung, NHGRI, NIH] was used to measure the induction of ATAD5 in human embryonic kidney cells (HEK293T). So, increase in luciferase activity can be used to identify the compounds that cause genetic stress. In addition to genotoxicity, these cells were also used to test for cytotoxicity by measuring the protease activity within live cells.
# Tox21 Assay Protocol Summary:
# For cytotoxicity screening, 2,000 cells in 5 uL/well were dispensed into white, solid-bottom 1536-well plates using a Multidrop Combi (Thermo Scientific) dispenser. Following transfer of 23 nL compound or DMSO vehicle by a pin tool, the plates were incubated 15.5 hr at 37C and 5% CO2. 1 ul CellTiter-Fluor reagent (Promega, Madison, WI) was then added to each plate and following 30 min incubation at 37C, fluorescence intensity was quantified on a ViewLux CCD-based plate reader.
# On the % scale 0 is the no-effect control and ±100 the full control effect; potency means the concentration at half of the fitted maximal effect.
SMILES,Potency,"activity, negative = cytotoxicity"
CCN(CCC#N)c1ccc(N=Nc2c(Cl)cc([N+](=O)[O-])cc2Cl)cc1,54.5 µM (active),–
CCCCCCC[N+](CC)(CC)CCCCc1ccc(Cl)cc1,–,-13.5% [at 39.1 µM] (inactive)
NNc1nc(-c2ccc(N)cc2)cs1,24.3 µM (active),–
O=Cc1cc(O)ccc1Br,–,15.7% [at 95.3 µM] (inactive)
NNc1nc(-c2ccccc2)cs1,4.99 µM (active),–
O=C1c2c(O)ccc(Nc3ccc(CCO)cc3)c2C(=O)c2c([N+](=O)[O-])ccc(O)c21,48.6 µM (active),–
CC(C)=CCOc1ccc(/C=C/C(=O)c2ccc(OCC=C(C)C)cc2OCC(=O)O)cc1,–,-15.3% (inactive)
CCOC(=O)c1nc(C(Cl)(Cl)Cl)n(-c2ccc(Cl)cc2Cl)n1,–,18.6% (inactive)
O=C(OCC1CO1)C1CCCCC1C(=O)OCC1CO1 (stereo not given),–,-6.04% (inactive)
CCCCCCOC(=O)c1ccc(O)cc1,inactive,–
N=C1C=CC(=C(c2ccc(N)cc2)c2ccc(N)cc2)C=C1,24.3 µM (active),–
CCCCCCCCCCn1cc[n+](CCCCCCCCCC)c1C,68.7 µM (active),–
CCCCCCCCCCCCCCCCCC[N+](C)(C)C,61.3 µM (active),–
CCCCN1CCCC[C@H]1C(=O)Nc1c(C)cccc1C,–,20.5% (inactive)
Clc1ccc2n[nH]nc2c1,–,9.26% (inactive)
CC(C)c1ccc2c(c1)CC[C@H]1[C@](C)(CN)CCC[C@]21C,38.6 µM (active),–
NNc1nc(-c2ccc([N+](=O)[O-])cc2)cs1,24.3 µM (active),–
[Cl][Bi]([Cl])([c]1ccccc1)([c]1ccccc1)[c]1ccccc1,60.8 µM (active),–
CN(C)c1ccc(SC#N)cc1,–,-18.9% (inactive)
CCCC(c1cc(C(C)(C)C)c(O)cc1C)c1cc(C(C)(C)C)c(O)cc1C,31 µM (active),–

SMILES,Potency,"activity, negative = cytotoxicity"
CCCCC(CC)COP(=O)(O)OCC(CC)CCCC (stereo not given),–,-27.6% (inactive)
CNCc1cc(F)ccc1Oc1ccc(Cl)c(Cl)c1,–,26.2% (inactive)
C[C@@H]1C[C@H]2[C@@H]3CCC4=CC(=O)C=C[C@]4(C)[C@@]3(Cl)[C@@H](O)C[C@]2(C)[C@@]1(OC(=O)c1ccco1)C(=O)CCl,–,15.5% [at 39.1 µM] (inactive)
O=[N+]([O-])c1cc([N+](=O)[O-])c2ccc(S(=O)(=O)O)cc2c1O,21.6 µM (active),–
C[C@H]1[C@H]2CC[C@H]3[C@@H]4CC=C5C[C@@H](N(C)C)CC[C@]5(C)[C@H]4CC[C@]23CN1C,–,-14.4% (inactive)
O=C(OCC(COC(=O)c1ccccc1)(COC(=O)c1ccccc1)COC(=O)c1ccccc1)c1ccccc1,–,12.7% (inactive)
CC(C)(C)c1ccc(C(=O)O)cc1,–,3.06% (inactive)
O=C(Oc1cccc2cccnc12)c1ccccc1,–,-7.25% (inactive)
O=S1(=O)CC(Cl)(Cl)C(Cl)(Cl)C1,24.3 µM (active),–
CN(C)[C@@H]1C(=O)C(C(N)=O)=C(O)[C@@]2(O)C(=O)C3=C(O)c4c(O)ccc(Cl)c4[C@@H](O)[C@H]3C[C@@H]12,–,28.7% (inactive)
O=C(NOCC1CC1)c1ccc(F)c(F)c1Nc1ccc(I)cc1Cl,–,-29.2% (inactive)
C/C=C(\C)C(=O)OCc1ccccc1,–,-9.54% (inactive)
Nc1ccc(N)c2ccccc12,15.3 µM (active),–
O=c1[nH]cnc2nc[nH]c12,–,16.1% (inactive)
CCCCC(CC)CN=C(N)NC(N)=NCCCCCCN=C(N)NC(N)=NCC(CC)CCCC (stereo not given),26.6 µM (active),–
CC(C)CCCCCCCCCCCCCCC(=O)O,–,-10% (inactive)
CN(C)c1ccc(C2(c3ccc(N(C)C)cc3)OC(=O)c3cc(N(C)C)ccc32)cc1,–,12.3% (inactive)
C=CC(=O)OCC(CO)(COC(=O)C=C)COC(=O)C=C,12.2 µM (active) and 15.4 µM (active),–
Cn1cc(C(=O)[C@@H]2CCc3nc[nH]c3C2)c2ccccc21,–,37% (inactive)
CCCCCCCCCCCCCCCS(=O)(=O)Oc1ccccc1,–,26.6% (inactive)
